# Sampled rows, rich in hits. Any-hit rate of the full collection: about 11%.
# ALDH1A1 inh: blocks purified human ALDH1A1 activity; P00352; Purified ALDH1A1, NADH fluorescence, propionaldehyde substrate; Potency, µM (highest dose often 75.3 µM), usual class: inhibitors; actives 7.3% (n = 220,000); AID 1030
# Target sequence (P00352 whole entry, looked up): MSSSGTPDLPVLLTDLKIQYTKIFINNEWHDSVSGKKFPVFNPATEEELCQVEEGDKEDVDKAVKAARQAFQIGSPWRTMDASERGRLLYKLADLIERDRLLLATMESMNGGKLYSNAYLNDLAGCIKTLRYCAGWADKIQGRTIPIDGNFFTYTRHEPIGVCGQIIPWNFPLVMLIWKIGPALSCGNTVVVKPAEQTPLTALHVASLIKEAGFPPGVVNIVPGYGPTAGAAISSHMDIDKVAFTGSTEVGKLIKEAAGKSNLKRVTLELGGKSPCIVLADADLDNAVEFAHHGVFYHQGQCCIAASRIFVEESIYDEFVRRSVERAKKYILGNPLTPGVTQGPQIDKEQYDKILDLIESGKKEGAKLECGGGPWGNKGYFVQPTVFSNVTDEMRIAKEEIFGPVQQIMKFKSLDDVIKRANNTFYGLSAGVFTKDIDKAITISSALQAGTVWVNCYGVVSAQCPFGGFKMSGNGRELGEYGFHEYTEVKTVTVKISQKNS
# PNC inhibitor: blocks assembly of the perinucleolar compartment; activity change (PNC), negative = inhibition, % at 10 µM; PC3M PTB-GFP, PNC prevalence imaging, 16 h; active compounds read low; AID 2417; actives 3.1% (n = 140,000);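 active means readout at or below -70, meaning at least 70% loss of cells showing the perinucleolar compartment, a nuclear body marking cancer cells; inconclusive means readout between -30 and a set limit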
#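 Compounds are pinned in duplicate onto adhered PC3M cells stably expressing GFP-tagged PTB and incubated 16 h at 37 C. Cells are then fixed, nuclei stained with Hoechst, and PNC-positive cells counted.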
# HPGD inh: inhibitors of human 15-hydroxyprostaglandin dehydrogenase (HPGD) | P15428 | purified HPGD, NADH fluorescence kinetic, PGE2 substrate | AID 894 | actives 4.3% (n = 150,000) | Potency, µM, usual class: inhibitors
#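 20 nM HPGD preincubated 15 min at room temperature with compound in 50 mM Tris-HCl pH 8, 0.01% Tween 20. Started with 1 mM NAD+ and 30 uM prostaglandin E2; NADH fluorescence (360/450 nm) read 5 times over 30-s intervals, last minus first.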
# Hits are given with their value; - = inactive; ? = inconclusive; . = no result shown; [ ] = remark or other dose. Unless noted, the call rests on the fitted dose curve; in most records, active means well fitted inhibition curve with a large enough effect (not every such curve was filed as active); inconclusive means small, poorly fitted or top-dose-only effect, or another doubt; inactive means no such curve, though single readings can be large or run the other way.
SMILES,ALDH1A1 inh,PNC inhibitor,HPGD inh
O=C(CCN1CCOCC1)c1ccccc1,0.32µM,-,-
CC(C)NC(=S)N1CCN(Cc2ccc3c(c2)OCO3)CC1,22µM,.,.
CCOc1ccc(NC2=C(Cl)C(=O)N(Cc3ccccc3)C2=O)cc1,-,-,.
CC(=O)Nc1ccc(C)cc1,-,.,-
O=C(CSc1nc2ccccc2c(=O)n1-c1ccccc1)NCc1ccco1,4.5µM,-,-
COC(=O)CC1Sc2ccccc2NC1=O (stereo not given),-,-,-
CCCCCOC(=O)CSc1nc2c(c(=O)[nH]c(=O)n2C)n1CCc1ccccc1,25µM,-,25µM
COc1ccccc1C1CCN(c2ccc([N+](=O)[O-])c(OC)c2)CC1,-,.,.
Cc1cc(/C=N/n2cnnc2)c(C)n1-c1ccc(C(=O)O)cc1,-,-,-
CCC(=O)Nc1cc(Cl)ccc1N1CCN(C(=O)CC)CC1,-,?,-
COC(=O)C1=NN(c2cccc(C)c2)C2C(=O)N(c3ccccc3OC)C(=O)C12 (stereo not given),?,-,?
Clc1ccccc1-c1cncnc1NCCN1CCOCC1,-,.,.
CC(C)(C)Cc1nnc(NS(=O)(=O)c2ccc(F)cc2)s1,?,-82.5,?
CCC(=O)c1ccc(N2CCCC2)c(F)c1,-,-,-
O=C(COC(=O)COc1ccc(Cl)cc1Cl)Nc1cccnc1Cl,-,-,-
C[C@@H]1CCCC(CC(=O)O)(CC(=O)O)C1,-[13.5 µM],.,-
O=C(CCN1CCCCC1)c1csc2ccccc12,0.14µM,.,-
CC(C)(C)c1ccc(C(=O)NC(=S)Nc2sc3c(c2C#N)CCC3)cc1,-,-,?
CCOC(=O)c1cccc(NC(=O)c2ccc(N(C)C)cc2)c1,?,-,-
Cn1cccc1Cc1nnc(SCC(=O)Nc2ccc(F)cc2)n1-c1ccc(F)cc1,?,-,-
CCCCCCCCCCCCCCCC(=O)N[C@@H](COP(=O)(O)O)C(=O)O,-,.,?
O=C1N(Cc2cccnc2)C[C@@H]2C[C@@H](c3cccc(OC4CCCC4)c3)N3CCC[C@@]123,-,.,.
C=CCn1c(SCC(=O)Nc2sc(C)c(C)c2C(=O)OCC)nnc1-c1sc(N)nc1C,14.1µM,-,-
Cc1cccc(C)c1NC(=O)c1sc(Cl)nc1C,-,-,-
COc1ccc(-c2noc(CN(C)CCC3CCCCO3)n2)cc1 (stereo not given),-,.,.
SMILES,ALDH1A1 inh,PNC inhibitor,HPGD inh
CC(C)C[C@@H](CC(=O)N[C@@H](CCC(=O)O)CC(=O)O)NC(=O)[C@@H]1CCCC[C@H]1NC(=O)C[C@H](CCCN)NC(=O)C[C@H](Cc1c[nH]c2ccccc12)NC(=O)[C@@H]1CNCC[C@H]1N,?,.,-
CCn1c(C(c2ccccc2)c2ccccc2)n[nH]c1=S,?,-,-
CCNc1oc(COc2cccc(C)c2)nc1C#N,-,-,-
O=C(CCN1CCCCC1)c1ccccc1,1.1µM,-,-
CCN(CC(=O)NC(C)(C)C)C(=O)C(c1ccccc1)c1ccccc1,-,.,.
FC(F)(F)c1ccccc1NC(=S)NN=C1CCCCCC1,28µM,.,.
C[C@@H]1C=C(C(=O)N2CCOCC2)O[C@H](OCc2ccc(CO)cc2)C1,-,.,.
C[C@@H]1OC(OC2CC[C@@]3(C)C(CC[C@@]4(C)C3CC=C3C5CC(C)(C)CC[C@]5(C(=O)OC5OCC(O)[C@@H](O)[C@@H]5OC5O[C@@H](C)[C@H](O[C@H]6OC(CO)C(O)C(O)C6O)C(O)C5O)C(O)C[C@@]34C)C2(C)C)C(O)C(O)[C@H]1OC1OCC(O)C(O)[C@H]1O (stereo not given in full),-,.,-
CO/N=C(/CNC(=O)c1ccc(Cl)cc1Cl)c1ccc(Cl)cc1,-,-,-
CN1CCN(NC(=S)Nc2ccc(Oc3ccccc3)cc2)CC1,-,.,.
O=C(NCc1nc2ncc(Br)cc2[nH]1)c1ccccc1,?,?,-
CCCCC(=O)Nc1ccc(NC(=O)c2ccc([N+](=O)[O-])cc2Cl)cc1OC,-,-,-
Cn1nc(CC(=O)NC2CCCCCCCCCCC2)c2ccccc2c1=O,-,-,-
O=[N+]([O-])c1ccccc1-c1cc(-c2ccccc2O)n[nH]1,?,-83,13µM
O=C(CN1C(=O)C2C3C=CC(C3)C2C1=O)N1CC(=O)N(CCc2ccccc2)C(=O)C1 (stereo not given),28.2µM,-,-
COC(=O)NC/C=C\c1nc(CCCO)co1,-[13.5 µM],.,.
CCOc1ccc(NC(=S)Nc2ccccc2C2CC2)cc1,-,.,.
COc1ccc(C(=O)NC(=S)N2CCCCC2)cc1,16µM,-,18µM
COc1cc(OC)cc(-c2sc3ccccc3c(=O)c2I)c1,-,.,?
Cc1[nH]c(=O)c(C#N)c2c1CSC(C)(C)C2,?,-100,?
CCCCc1ccc(NC(=O)CN2NS(=O)(=O)c3ccccc3C2=O)cc1,3.98µM,-,-
NC(C(=O)O)(c1ccc(P(=O)(O)O)cc1)C1CC1 (stereo not given),-,.,.
CCNS(=O)(=O)c1ccc(OC)c(C(=O)NC2CCCCC2)c1,-,.,.
O=C1CCCN1CCCNC(=S)Nc1ccccc1Cl,-,.,.
CCS(=O)(=O)Nc1ccc(Cc2ccncc2)cc1,-,?,1.26µM
SMILES,ALDH1A1 inh,PNC inhibitor,HPGD inh
COc1ccc(F)cc1C(=O)C1CCCN(Cc2c(C)n(C)n(-c3ccccc3)c2=O)C1 (stereo not given),-,.,.
CCC(C)c1ccc(NC(=S)Nc2ccc(OC)cc2C)cc1 (stereo not given),-,-,25µM
CCCCN(CC)Cc1ccc(CNC(=S)Nc2cccc(F)c2)o1,14µM,.,.
N#Cc1c(NC(=O)c2cnn3cccnc23)sc2c1CCCC2,13µM,.,.
COc1nccnc1NS(=O)(=O)c1ccc(NC(=S)NC(=O)c2ccc(F)cc2)cc1,14µM,?,-
Cc1cccc(CNc2ccnc(-c3ccccc3CN(C)C)n2)c1,-,.,-
CC[n+]1ccc(C(=O)NCc2ccccc2)cc1,-,.,.
Cc1cc(NC(=O)c2ccc3c(c2)C(=O)N(Cc2ccccc2)C3=O)no1,-,.,.
O=C1C2=CC[C@H]3C(=O)N(c4cccc(Oc5ccccc5)c4)C(=O)[C@@H]3[C@@H]2[C@H](O)[C@@H]2O[C@H]12,-[13.5 µM],.,.
COC(=O)c1cc2nc(-c3ccc(OC)c(OC)c3)cc(C(F)(F)F)n2n1,-,?,-
COC(=O)c1cc(=O)nc2sc(-c3ccccc3)nn12,?,-,-
Cc1ccccc1C(=O)N1CCC(C(=O)Nc2ccc3c(c2)OCCO3)CC1,28.2µM,-,-
CCOC(=O)c1ccc(N2Cc3ccccc3C2=NC(=O)c2ccncc2)cc1,-,.,.
O=C(CCN1C(=O)c2cccc3cccc(c23)C1=O)Nc1ccccc1,-,.,.
C(=C/c1ccnc2nc(SC/C=C/c3ccccc3)nn12)/c1ccccc1,-,-,?
CC(=O)c1ccc(NC(=O)c2cnn3ccccc23)cc1,13µM,?,?
CCOC(=O)C1(CC2CCCCO2)CCN(Cc2ccc(OC)cc2F)CC1 (stereo not given),-,.,.
CC[C@@H](C)[C@@H](CO[C@@H](Cc1ccccc1)C(=O)N[C@@H](CCS(C)(=O)=O)C(=O)OC(C)C)NC[C@@H](N)CS,16µM,.,.
CCOc1cc(N2CCOCC2)c(OCC)cc1NC(=O)Cc1cccc(OC)c1,-,-,.
COc1ccc2nc(SCC(=O)N(C)C3CCCCC3)c(C#N)cc2c1,25µM,-,?
CN(C)C/C(Cl)=C(\Cl)c1ccccc1,7.1µM,?,-
Cc1ccc(S(=O)(=O)CCSc2nc(C)cc(C(F)(F)F)c2C#N)cc1,0.35µM,-119,-
